In all, about 53,000 sequences went through this assay and about 3,700 (7%) were called active.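 How the source made its calls: active means gene knockdowns whose robust z-score for IL-1 alpha signal is at least 2 or at most -2, so actives lie on both sides; inactive means the rest.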 Many of the other results were omitted from the sample, so actives are more common in it than they were.
Assay: Components of the Cytosolic LPS Sensing Pathway: Gene Identification via Genome-wide siRNA Screen;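 further: robust z of the log signal after scaling to non-targeting control siRNA wells of the plate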
Conditions: RAW264.7 macrophages, IL-1a HTRF, actives lie on both sides, screened at 100 nM (by protocol), cells primed 5 h with Pam3CSK4 first
Method in brief: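 Three distinct siRNAs per gene were tested singly at 100 nM in RAW264.7 macrophages. Following Pam3CSK4 priming and 24 hour LipidA transfection, IL-1a secretion was read by HTRF.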

z-score, inactive:
GGUCAGAUUCCUGAAAUUATT against Vbp1 -0.807, CCAAAGAGCGCAUGGCUCATT against Epn2 -0.782, GGUGAUGUAUUAUUAUCCATT against Defb12 0.277, GCUGAAGGGACUCUAACCATT against Ihh 0.715, GCGGAAAUCUAAUUGCUUGTT against Kat5 -0.0418, GCUGGCUUCAUUUUACUUATT against Degs1 0.126, GGUCUUCAACAACAUUAUCTT against Hid1 1, GGGCUCUAGCUAAAAACGATT against Med10 1.23, GGUCUUAUUUUGAAGUGUUTT against Cybb 0.013, CGUUGAUGUGUAUUUAAACTT against Vopp1 0.704, GGUGGUAUUGUUGGCUUUATT against Olfr1297 0.293, GGGAGAAACCAUUUCAAGATT against Gm5084 0.0759, GGUGAAGCUCACCAACAAUTT against Tbx20 0.301, ACGAUAUGUUGACCUUGGCTT against Cyp2c67 -0.274, GCUGAACAUUAGCUUCAAUTT against Lrrc9 -1.42, GCUGCUCGAUUGCUUUCCATT against 4930429B21Rik 0.411, GGAAACACCAGAGAAGUCCTT against Etf1 -0.56, GGAUAGACUUGAUUCUUGGTT against Emid1 0.491, GGCCACAGGAAGUCAGUUATT against Gsk3b -1.23, GGAAGUGGAAUAUGUCACCTT against Cd300lf -0.206, GGCCGUAAUAUCUCCUCCUTT against Krt13 1.41, GGUAAUGGGACUUGGUAGGTT against Olfr1338 -0.056, AAUCUUUUCGUGAAGGCACTT against Zfp948 0.84, GGUUUGAUGACAAAUACACTT against Spcs2 1.6, GGAACUCUUUUCCUAAAAUTT against Slco1a5 -0.838, GGGUCCAAAAGAAAAGUGUTT against Zc2hc1c 0.784, GGCAGCCCUCAAGUUAAUCTT against Zfp612 -0.552, GGUUGAUGCCAUGAAGUCCTT against Acyp2 -1.22, GCUUCUCUACACCACAGACTT against Olfr796 -0.0426, GGUUCUUCCCACAGAAGACTT against Pggt1b 0.176, GCUAAUGAUUUCCGCUUUGTT against Tyw1 0.367, CCAUACACAACAUUCCAGATT against Slc39a11 0.0339, GCAUUAAGCACGAGAAAAATT against Slc18a2 0.575, GGAUCCGUUUUGGUGGAAUTT against Enpp4 0.255, GCAUUCAGAAAGUGUAUAATT against Tspan3 -0.0953, GGUGAGCAAGAACAAAAAGTT against Chil6 -0.71, GGACAGCUCUCAGAAUUCUTT against Ctse -1.13, CCCACGGAGGCAAUAAAUATT against Crygn -0.155, GGUAUCAGGUACCAACGACTT against Cpne6 0.768, GCCAAUACACGUCUACUGATT against Gm1553 -0.0632, GGACGUGAAUGUGUUUGACTT against Cyp26b1 0.795, GCACUCAGAACAACUAAAATT against Dglucy 0.641, GCACCUCCUGGGAUUACAUTT against Crp 0.412, GGGCUUCAAACCCACAGAATT against Nova2 -1.19, GGGCCACUUUCCAAUUCAATT against Tectb 0.817, GGUUAUAUCCAUGUGACACTT against Nkg7 -1.15, GCCUGAUAUCAACAUAGGATT against Pth2r 0.802, GCCGAUUCAAUACUGUGACTT against Rnf149 -0.649, GGUCAUCCCAUCUUACAAATT against 4933431E20Rik 0.649, GGGAAUUUGGUAUCAAUUUTT against Epgn 1.7, GGUUUUGAAAAAGCAUCAATT against Myoz2 -0.365, GGGCAUCUUGUAUAUCUGGTT against Spata33 0.363, CGACCUCCAGUAAUAACCUTT against Olfr310 -0.746, GGCUCAAGACUUAAAUUCATT against Olfr1100 0.437, GGAAAGCAGGACAAAAGGCTT against Mettl18 0.346, GGAGUUCAGGUAUCCCUGATT against Nomo1 -0.109, GGUCAGAAGAGUUUGCUAATT against Sgms2 0.552, CGGUGUACGAGUUAGAGAATT against Crybb3 1.75, GGGCUGGGUCUUCAUAAUUTT against 6330549D23Rik 1.14, GGCUCUGAAUUAACUCCAGTT against Srpk3 -0.654, GGCAGUUCAUGUUUAAAGATT against Fgfr1op2 -0.381, GGUUGGUCACCUAAUCCAGTT against Aldh2 0.523, GCUACAUGAUUCAGCGGAATT against Itga3 -1.23, GGAGUUCACUGUGCUGAUGTT against Ppbp -0.536, GGAAUCUAUGAACAUGUUUTT against Pcdh12 -0.433, GGAAACCUAUGUCUCAAGATT against Mrps36 -0.332, GCAUUCGUUCGGCACGUGUTT against Bcl2l14 -0.0672, GGAAUCUAGAAGAAUCAUUTT against Gnao1 -0.42, GGUCCUUGCAUUUCAUCAATT against A630005I04Rik 1.6, GGCCCUUACUUCCACAUCATT against Fam104a -0.711, GGGAAAAUUCCAGAAUCGCTT against Musk 0.315, GAUACAGAAUGUCUCAUCCTT against Olfr1128 0.307, GGAUCAUUCCUUUGGUUAGTT against Fabp5 -1.34, GGGAUUUUCAAAGUGAGAATT against Pmaip1 -0.502, CCAGAUACUUCUCAUGGCGTT against Dipk1b -0.0671, GCUGCUUGCUGACCUCCUATT against Olfr522 0.358, GGCAGCACCAUCGUCUAAUTT against 4930432E11Rik 0.622, GAAAGAAACGGCAGAUUGCTT against Vmn2r122 0.133, CCAUCUGUAACGGAUCUGATT against Prorsd1 0.893, GGAAAAUUCCAGAAACCAUTT against Mettl8 0.608, GGUUUCCUUUAUCAAGAAGTT against Snrnp25 -0.00388, GGAAGAGAAAACAACAGUUTT against Phactr4 -1.26, GGAUGCUCAUGGACCUUUGTT against Olfr1122 0.931, GGUUAAGAUUCCAGAGCCATT against Prune1 -0.297, GGAUUUCAAAUGGAAACAATT against Vmn1r45 -1.15

z-score, active:
GCAGCAUCCAACUUCCGCUTT against Ffar2 3.35, GGGUACAAAACUUGAACUUTT against Gins3 2.84, CCCUCCUCAGUAUUGUACUTT against Dtx2 2.51, GCUCUUGACUCACUCAGCATT against Il1bos -2.01, GCCGGCUGUAUUCAGUACGTT against Hoxc9 3.06, GGAGAUUGUUGACCUGGUCTT against Tuba3b 2.03, GCAUUCAUCAGGGUUGAUUTT against Wdr20 -2.43, GGUAAUGAUACCUUGAAUGTT against H60a 2.11, GGAUGUUUGCUCUUGAGCGTT against Isoc1 -2.17, GGAUCUGAGUGCUCUACUGTT against Kctd20 2.08, GGAUGUAGAUGUUGGUUUUTT against Kcnj14 2.52, GCUCGAGGCUUAGAAGACUTT against Hspb3 2.23, CCCAAUUAAUGAUCACCCATT against Tlcd2 -3.04, GGGCCAAGAUACCAAGAGUTT against Spout1 -2.71, GGUCCAAUUAACCUAUCUUTT against Ppip5k2 -2.06, GGAAUUUUCUACAUGUGUGTT against Lim2 -2.12, GGAUAACUGUAACAGCCCGTT against Ly6g6c -2.12, GGCCUCAUGCAGGAACAUUTT against Polr2d -2.34, GCUACAAUUGGCCUUAUCUTT against Stpg2 -3.03, GGAGAUCUUAGCAAAGUAUTT against Degs1 2.41, GGAGUACAUGGUGAUGUUGTT against Prss43 -2.6, GGUUCAGUUUUGGCUGGCUTT against Olfr558 2.04

— PubChem BioAssay AID1508600 (Functional Genomics Laboratory (NCATS/FGL), 2020)
